Several values for one entry are separate records, joined by “and”; a condition that tells them apart may be missing. Equal entries are not always repeated.

For this experiment, the system named is HL-1. The experiment is described as follows: cardiomyocyte survival under oxidative or metabolic stress – cell-based, panel, H9c2 and HL-1, ATP luminescence, set 2, SAR follow-up (AID 651871).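 Note: cells exposed to stressor for 2 h before ATP readout; reference of the scale not given here.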 The settings on record: H9c2/HL-1 cardiomyocytes, H2O2 oxidative stress; with H2O2, run 1, at 79 µM (top of the series).
`COc1ccc2c(c1OC)C(=O)N1c3ccccc3C(=O)N(Cc3cccc(Cl)c3Cl)C21` (centres undefined): the activity (protection/inhibition) is -0.863% and -7.11% and 4.56%.

`CCOC(=O)c1cccc(NC(=O)CNC(=O)c2cc(-c3cc(OC)c(OC)c(OC)c3)nc3ccccc23)c1`: the activity (protection/inhibition) was 56.7%. Under `COc1cc(-c2cc(C(=O)Nc3cccc(C(=O)NCc4ccccc4)c3)c3ccccc3n2)cc(OC)c1OC` stands 34.6%. With `COc1ccc2nc(-c3cc(OC)c(OC)c(OC)c3)cc(C(=O)NCC(=O)Nc3ccc(C(C)=O)cc3)c2c1`, the activity (protection/inhibition) is 41.2% and 24.9%.

The values are drawn from PubChem BioAssay AID651871 (Sanford-Burnham Center for Chemical Genomics, 2012).
